Common to all, as to assay: DAPPL (digital affinity profiling via proximity ligation, sequencing); 10 mM Tris-HCl pH 7.5, 50 mM NaCl, 1 mM DTT, 4% glycerol, room temperature, 30 min; GST-TFs on glutathione beads, 16-mer random dsDNA library, 0.1% formaldehyde crosslink after washing; high values mean tight binding
Assay [1] deals with T1, FEV (Homo sapiens, UniProt Q99581 1-238).
T1 sequence: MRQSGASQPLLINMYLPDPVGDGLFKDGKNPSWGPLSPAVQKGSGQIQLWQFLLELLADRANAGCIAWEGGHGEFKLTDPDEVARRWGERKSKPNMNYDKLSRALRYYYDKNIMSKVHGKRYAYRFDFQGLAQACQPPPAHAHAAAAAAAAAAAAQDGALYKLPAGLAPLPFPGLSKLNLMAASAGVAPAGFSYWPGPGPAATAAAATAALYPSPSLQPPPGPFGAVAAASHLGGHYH
Conditions: protein: recombinant; tags: N-terminal GST; dsDNA, one strand shown. An outline of the steps:
(§1)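 Each value of binding signal is a hexamer's read frequency for a factor divided by the same hexamer's frequency in the tag-only sample. Barcoded, bead-captured GST fusions of human transcription factors made in yeast were pooled with that sample and incubated with 200 nmole of a random double-stranded 16-mer DNA library in Tris/NaCl/DTT/glycerol buffer at room temperature for 30 min. Washing, 0.1% formaldehyde crosslinking, proximity ligation, PCR and Illumina NextSeq500 sequencing followed.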

For assay [2], the target named is ETV5 (Homo sapiens, UniProt P41161 1-510). Conditions: protein: recombinant; tags: N-terminal GST; dsDNA, one strand shown. An outline of the steps:
as §1

Assay [3] concerns the target HSF1 (Homo sapiens, UniProt Q00613 1-529). Conditions: protein: recombinant; tags: N-terminal GST; chain copies: 3; dsDNA, one strand shown. An outline of the steps: as §1
In assay [4] the target is T2, SPIC (Homo sapiens, UniProt Q8N5J4 1-248).
T2 sequence: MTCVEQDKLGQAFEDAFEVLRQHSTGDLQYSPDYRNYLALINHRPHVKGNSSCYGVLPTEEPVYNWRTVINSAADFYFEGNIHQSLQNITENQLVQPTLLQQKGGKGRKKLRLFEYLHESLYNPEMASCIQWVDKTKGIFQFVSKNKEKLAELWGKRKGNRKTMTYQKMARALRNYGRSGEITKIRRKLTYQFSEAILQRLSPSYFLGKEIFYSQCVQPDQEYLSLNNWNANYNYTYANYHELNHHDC
Conditions: protein: recombinant; tags: N-terminal GST; dsDNA, one strand shown. An outline of the steps: as §1

Assay [5] deals with ELF4 (Homo sapiens, UniProt Q99607 1-663). The following applies: protein: recombinant; tags: N-terminal GST; dsDNA, one strand shown. An outline of the steps:
as §1

The target in assay [6] is T3, ELK4 (Homo sapiens, UniProt P28324-2 1-405).
T3 sequence: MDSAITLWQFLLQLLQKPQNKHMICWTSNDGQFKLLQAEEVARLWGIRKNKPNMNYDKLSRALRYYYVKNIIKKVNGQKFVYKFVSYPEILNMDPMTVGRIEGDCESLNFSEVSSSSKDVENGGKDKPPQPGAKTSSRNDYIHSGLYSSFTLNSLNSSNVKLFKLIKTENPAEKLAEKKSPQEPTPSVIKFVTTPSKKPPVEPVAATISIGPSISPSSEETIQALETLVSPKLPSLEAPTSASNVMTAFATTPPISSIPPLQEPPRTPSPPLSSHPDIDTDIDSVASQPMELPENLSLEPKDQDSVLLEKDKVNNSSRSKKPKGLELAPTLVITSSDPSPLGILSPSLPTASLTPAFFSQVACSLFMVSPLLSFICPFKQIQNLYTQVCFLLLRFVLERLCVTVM
The following applies: protein: recombinant; tags: N-terminal GST; dsDNA, one strand shown. An outline of the steps:
as §1

Assay [7] has as its target T4, ETV2 (Homo sapiens, UniProt O00321 1-342).
T4 sequence: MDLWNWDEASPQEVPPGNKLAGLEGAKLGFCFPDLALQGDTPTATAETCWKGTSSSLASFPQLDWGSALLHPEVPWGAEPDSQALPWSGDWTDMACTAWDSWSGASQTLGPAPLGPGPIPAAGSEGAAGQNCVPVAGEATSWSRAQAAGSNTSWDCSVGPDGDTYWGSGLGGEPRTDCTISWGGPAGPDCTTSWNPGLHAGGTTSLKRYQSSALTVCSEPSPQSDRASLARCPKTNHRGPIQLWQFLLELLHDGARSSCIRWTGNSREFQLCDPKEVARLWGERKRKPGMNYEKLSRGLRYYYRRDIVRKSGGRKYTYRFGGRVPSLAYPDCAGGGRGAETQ
Conditions: protein: recombinant; tags: N-terminal GST; dsDNA, one strand shown. An outline of the steps: as §1

For assay [8], the target named is T5, ELF3 (Homo sapiens, UniProt P78545 1-371).
T5 sequence: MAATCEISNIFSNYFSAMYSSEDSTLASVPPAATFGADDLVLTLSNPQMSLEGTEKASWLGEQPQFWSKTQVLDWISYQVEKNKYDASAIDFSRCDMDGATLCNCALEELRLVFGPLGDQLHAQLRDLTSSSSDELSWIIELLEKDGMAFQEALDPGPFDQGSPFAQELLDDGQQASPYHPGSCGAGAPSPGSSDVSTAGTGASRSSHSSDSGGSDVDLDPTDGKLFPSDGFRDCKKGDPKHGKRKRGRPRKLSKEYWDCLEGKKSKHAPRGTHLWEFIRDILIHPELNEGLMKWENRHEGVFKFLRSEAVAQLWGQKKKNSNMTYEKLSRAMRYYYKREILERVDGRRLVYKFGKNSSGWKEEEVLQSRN
Conditions: protein: recombinant; tags: N-terminal GST; dsDNA, one strand shown. An outline of the steps: as §1

Assay [9] has as its target CRX (Homo sapiens, UniProt O43186 1-299). The following applies: protein: recombinant; tags: N-terminal GST; dsDNA, one strand shown. An outline of the steps: as §1
Assay [10] concerns the target ETV1 (Homo sapiens, UniProt P50549 1-477). Conditions: protein: recombinant; tags: N-terminal GST; dsDNA, one strand shown. An outline of the steps:
as §1

Assay [11] has as its target T6, ERF (Homo sapiens, UniProt P50548 1-548).
T6 sequence: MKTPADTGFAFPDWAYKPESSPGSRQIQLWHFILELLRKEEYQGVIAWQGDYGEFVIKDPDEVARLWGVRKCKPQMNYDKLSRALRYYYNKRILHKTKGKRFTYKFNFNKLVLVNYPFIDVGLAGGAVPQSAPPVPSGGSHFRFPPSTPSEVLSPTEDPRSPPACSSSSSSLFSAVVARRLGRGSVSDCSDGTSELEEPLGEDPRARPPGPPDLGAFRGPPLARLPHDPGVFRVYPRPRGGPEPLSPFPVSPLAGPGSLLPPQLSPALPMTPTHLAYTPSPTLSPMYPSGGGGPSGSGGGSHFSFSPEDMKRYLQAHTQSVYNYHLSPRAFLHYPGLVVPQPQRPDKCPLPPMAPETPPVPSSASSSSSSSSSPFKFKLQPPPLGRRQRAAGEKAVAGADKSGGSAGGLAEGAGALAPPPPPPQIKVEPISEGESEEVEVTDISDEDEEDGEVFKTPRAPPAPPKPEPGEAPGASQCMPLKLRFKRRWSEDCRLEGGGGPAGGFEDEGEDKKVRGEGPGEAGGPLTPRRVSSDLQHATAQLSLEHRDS
Conditions: protein: recombinant; tags: N-terminal GST; dsDNA, one strand shown. An outline of the steps:
as §1

For assay [12], the target named is T7, ETV3L (Homo sapiens, UniProt Q6ZN32 1-361).
T7 sequence: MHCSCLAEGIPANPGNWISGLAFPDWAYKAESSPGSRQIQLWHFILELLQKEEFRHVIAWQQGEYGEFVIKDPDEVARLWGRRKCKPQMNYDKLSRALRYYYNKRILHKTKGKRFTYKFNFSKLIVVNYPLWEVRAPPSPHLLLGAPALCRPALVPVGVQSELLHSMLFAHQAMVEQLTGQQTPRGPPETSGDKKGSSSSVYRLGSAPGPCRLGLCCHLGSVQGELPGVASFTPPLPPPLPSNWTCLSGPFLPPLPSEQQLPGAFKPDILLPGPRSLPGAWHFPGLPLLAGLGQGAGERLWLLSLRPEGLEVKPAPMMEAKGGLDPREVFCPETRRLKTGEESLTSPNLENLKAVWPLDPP
The following applies: protein: recombinant; tags: N-terminal GST; dsDNA, one strand shown. An outline of the steps:
as §1

The target in assay [13] is T8, ETS2 (Homo sapiens, UniProt P15036 1-469).
T8 sequence: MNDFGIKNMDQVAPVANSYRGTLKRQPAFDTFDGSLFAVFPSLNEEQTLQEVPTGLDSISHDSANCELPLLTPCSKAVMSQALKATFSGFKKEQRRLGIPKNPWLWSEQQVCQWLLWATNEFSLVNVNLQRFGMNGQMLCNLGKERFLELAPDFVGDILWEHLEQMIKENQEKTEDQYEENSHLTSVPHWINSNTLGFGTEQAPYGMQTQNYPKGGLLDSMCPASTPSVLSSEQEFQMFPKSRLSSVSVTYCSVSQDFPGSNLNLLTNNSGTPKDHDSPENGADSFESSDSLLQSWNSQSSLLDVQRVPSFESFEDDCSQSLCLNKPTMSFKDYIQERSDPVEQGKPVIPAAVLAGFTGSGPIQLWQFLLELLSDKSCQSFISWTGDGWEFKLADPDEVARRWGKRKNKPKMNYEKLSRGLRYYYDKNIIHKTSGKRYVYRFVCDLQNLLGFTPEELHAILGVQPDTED
The following applies: protein: recombinant; tags: N-terminal GST; dsDNA, one strand shown. An outline of the steps:
as §1

The target of assay [14] is T9, SPDEF (Homo sapiens, UniProt O95238 1-335).
T9 sequence: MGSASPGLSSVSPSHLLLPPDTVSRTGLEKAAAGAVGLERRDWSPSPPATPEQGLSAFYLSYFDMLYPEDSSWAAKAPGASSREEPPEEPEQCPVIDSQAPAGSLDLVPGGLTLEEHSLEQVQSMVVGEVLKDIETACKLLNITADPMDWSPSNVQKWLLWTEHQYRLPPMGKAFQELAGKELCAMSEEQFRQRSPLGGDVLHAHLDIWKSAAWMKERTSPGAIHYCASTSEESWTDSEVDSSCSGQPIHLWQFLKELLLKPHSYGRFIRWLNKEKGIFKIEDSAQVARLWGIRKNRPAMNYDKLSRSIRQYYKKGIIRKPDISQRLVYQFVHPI
Conditions: protein: recombinant; tags: N-terminal GST; dsDNA, one strand shown. An outline of the steps:
as §1

In assay [15] the target is T10, ETV7 (Homo sapiens, UniProt Q9Y603 1-341).
T10 sequence: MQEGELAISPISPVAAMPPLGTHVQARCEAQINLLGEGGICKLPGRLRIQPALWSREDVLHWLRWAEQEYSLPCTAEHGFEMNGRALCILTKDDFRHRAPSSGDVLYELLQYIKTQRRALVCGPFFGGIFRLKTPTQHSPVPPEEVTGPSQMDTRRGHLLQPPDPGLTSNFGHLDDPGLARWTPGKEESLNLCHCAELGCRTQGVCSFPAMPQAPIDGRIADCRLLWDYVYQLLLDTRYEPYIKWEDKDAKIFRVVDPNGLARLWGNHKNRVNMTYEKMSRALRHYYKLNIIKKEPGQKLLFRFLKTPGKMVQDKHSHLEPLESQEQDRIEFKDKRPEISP
Conditions: protein: recombinant; tags: N-terminal GST; dsDNA, one strand shown. An outline of the steps:
as §1

In assay [16] the target is T11, ELF5 (Homo sapiens, UniProt Q9UKW6-2 1-255).
T11 sequence: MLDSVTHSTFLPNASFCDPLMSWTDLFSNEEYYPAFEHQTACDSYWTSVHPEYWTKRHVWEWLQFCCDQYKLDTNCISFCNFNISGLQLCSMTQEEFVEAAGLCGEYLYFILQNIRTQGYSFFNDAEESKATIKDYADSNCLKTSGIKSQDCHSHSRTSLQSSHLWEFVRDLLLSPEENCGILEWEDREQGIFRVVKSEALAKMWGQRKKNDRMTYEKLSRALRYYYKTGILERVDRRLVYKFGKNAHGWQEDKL
Conditions: protein: recombinant; tags: N-terminal GST; dsDNA, one strand shown. An outline of the steps: as §1

Assay [17] has as its target T12, ETV3 (Homo sapiens, UniProt P41162-2 1-143).
T12 sequence: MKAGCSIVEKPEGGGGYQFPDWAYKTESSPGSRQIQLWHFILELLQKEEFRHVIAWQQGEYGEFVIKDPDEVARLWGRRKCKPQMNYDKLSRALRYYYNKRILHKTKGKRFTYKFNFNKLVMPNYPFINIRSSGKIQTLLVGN
Conditions: protein: recombinant; tags: N-terminal GST; dsDNA, one strand shown. An outline of the steps: as §1

Assay [18] concerns the target ETV6 (Homo sapiens, UniProt P41212 1-452). The following applies: protein: recombinant; tags: N-terminal GST; dsDNA, one strand shown. An outline of the steps: as §1

Sequence of HSF1 (Q00613 whole entry): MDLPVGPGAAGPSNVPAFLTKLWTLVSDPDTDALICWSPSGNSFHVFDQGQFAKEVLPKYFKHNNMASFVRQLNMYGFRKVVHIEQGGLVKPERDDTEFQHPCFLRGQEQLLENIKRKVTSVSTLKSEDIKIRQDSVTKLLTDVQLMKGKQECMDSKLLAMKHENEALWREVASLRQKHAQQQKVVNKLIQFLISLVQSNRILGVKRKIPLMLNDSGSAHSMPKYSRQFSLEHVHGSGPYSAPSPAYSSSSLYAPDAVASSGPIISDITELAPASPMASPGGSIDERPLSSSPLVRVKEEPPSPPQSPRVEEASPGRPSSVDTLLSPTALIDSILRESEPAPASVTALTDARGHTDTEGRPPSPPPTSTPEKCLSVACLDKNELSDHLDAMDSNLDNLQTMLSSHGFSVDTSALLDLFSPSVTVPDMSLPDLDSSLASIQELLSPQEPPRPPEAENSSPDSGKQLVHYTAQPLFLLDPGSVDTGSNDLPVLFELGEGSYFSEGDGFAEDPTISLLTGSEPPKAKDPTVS
Sequence of ETV1 (P50549 whole entry): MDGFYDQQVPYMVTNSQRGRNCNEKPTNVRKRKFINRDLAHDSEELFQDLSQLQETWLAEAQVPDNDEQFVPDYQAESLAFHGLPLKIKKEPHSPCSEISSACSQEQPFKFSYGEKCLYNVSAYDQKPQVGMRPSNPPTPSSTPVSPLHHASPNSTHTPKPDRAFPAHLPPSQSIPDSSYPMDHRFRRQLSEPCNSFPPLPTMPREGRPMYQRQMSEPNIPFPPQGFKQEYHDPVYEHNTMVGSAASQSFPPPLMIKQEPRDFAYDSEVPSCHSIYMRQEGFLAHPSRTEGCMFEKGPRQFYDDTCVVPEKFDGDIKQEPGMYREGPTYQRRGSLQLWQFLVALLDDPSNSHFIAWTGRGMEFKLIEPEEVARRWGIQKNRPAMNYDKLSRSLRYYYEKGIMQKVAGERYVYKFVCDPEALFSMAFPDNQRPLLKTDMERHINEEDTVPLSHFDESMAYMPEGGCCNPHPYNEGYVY
Sequence of CRX (O43186 whole entry): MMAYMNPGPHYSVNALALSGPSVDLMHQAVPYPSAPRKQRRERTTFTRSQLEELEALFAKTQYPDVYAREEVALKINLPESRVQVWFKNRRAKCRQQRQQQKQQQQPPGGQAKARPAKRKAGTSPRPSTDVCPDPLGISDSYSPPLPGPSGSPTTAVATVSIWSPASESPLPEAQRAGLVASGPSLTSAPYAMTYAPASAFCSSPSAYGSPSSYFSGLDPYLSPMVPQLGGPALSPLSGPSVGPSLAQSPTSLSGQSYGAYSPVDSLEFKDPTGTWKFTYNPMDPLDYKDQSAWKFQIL
Sequence of ELF4 (Q99607 whole entry): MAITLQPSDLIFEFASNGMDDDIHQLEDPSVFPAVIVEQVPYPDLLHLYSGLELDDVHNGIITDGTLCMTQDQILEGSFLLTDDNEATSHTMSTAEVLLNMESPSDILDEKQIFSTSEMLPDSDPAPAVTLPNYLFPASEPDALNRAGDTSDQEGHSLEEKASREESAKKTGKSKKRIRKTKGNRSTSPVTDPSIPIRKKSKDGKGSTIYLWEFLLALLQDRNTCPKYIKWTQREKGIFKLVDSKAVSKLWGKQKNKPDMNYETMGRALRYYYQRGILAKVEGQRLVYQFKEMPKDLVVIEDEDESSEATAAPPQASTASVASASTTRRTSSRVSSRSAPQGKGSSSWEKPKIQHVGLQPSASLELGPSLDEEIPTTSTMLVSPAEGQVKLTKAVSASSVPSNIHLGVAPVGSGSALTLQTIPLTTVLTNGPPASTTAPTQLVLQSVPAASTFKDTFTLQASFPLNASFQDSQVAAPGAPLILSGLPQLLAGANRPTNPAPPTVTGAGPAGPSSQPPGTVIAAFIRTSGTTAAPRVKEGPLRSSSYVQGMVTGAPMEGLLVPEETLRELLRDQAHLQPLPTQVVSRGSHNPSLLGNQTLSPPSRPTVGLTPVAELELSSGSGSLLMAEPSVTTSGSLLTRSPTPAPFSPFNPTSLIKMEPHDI
Sequence of ETV5 (P41161 whole entry): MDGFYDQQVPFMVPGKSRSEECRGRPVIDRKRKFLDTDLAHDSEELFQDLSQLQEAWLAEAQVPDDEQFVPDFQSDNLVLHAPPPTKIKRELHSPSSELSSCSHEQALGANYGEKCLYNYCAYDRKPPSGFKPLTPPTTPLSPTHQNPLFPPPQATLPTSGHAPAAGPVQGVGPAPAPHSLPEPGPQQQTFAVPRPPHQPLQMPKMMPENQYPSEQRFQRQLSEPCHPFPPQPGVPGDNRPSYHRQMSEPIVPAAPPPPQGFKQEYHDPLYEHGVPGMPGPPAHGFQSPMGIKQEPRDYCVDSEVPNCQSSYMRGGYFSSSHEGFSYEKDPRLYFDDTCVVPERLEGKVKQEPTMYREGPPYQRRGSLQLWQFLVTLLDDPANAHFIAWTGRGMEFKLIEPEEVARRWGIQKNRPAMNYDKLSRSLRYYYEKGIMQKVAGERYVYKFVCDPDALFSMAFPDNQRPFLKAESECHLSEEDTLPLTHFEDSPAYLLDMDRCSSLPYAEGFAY
Sequence of ETV6 (P41212 whole entry): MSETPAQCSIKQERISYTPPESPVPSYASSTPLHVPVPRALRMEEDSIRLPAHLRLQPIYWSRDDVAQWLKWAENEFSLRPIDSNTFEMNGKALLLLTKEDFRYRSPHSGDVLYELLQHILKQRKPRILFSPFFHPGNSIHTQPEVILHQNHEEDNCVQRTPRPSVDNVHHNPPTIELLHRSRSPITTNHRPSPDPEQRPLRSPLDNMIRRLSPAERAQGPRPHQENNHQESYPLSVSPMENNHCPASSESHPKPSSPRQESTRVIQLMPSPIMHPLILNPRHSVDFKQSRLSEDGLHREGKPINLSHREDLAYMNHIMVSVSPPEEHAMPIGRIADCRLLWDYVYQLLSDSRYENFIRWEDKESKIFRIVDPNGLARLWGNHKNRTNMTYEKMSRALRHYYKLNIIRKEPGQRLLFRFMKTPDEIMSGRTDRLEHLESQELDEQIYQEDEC

Consider CTCCCA, for which the binding signal is 1.39 fold enrichment (6-mer frequency, TF over GST control) in assay [1]; 1.37 fold enrichment (6-mer frequency, TF over GST control) in assay [2]; 1.17 fold enrichment (6-mer frequency, TF over GST control) in assay [3]; 1.38 fold enrichment (6-mer frequency, TF over GST control) in assay [4]; 1.4 fold enrichment (6-mer frequency, TF over GST control) in assay [5]; 1.44 fold enrichment (6-mer frequency, TF over GST control) in assay [6]. Further, the binding signal in assay [7] is 1.08 fold enrichment (6-mer frequency, TF over GST control); in assay [8], 1.36 fold enrichment (6-mer frequency, TF over GST control); in assay [9] it was 1.19 fold enrichment (6-mer frequency, TF over GST control); in assay [10], 1.32 fold enrichment (6-mer frequency, TF over GST control); in assay [11] it was 1.54 fold enrichment (6-mer frequency, TF over GST control); in assay [12] it was 1.29 fold enrichment (6-mer frequency, TF over GST control). The binding signal is 1.37 fold enrichment (6-mer frequency, TF over GST control) in assay [13]; 1.42 fold enrichment (6-mer frequency, TF over GST control) in assay [14]; 1.07 fold enrichment (6-mer frequency, TF over GST control) in assay [15]; 1.41 fold enrichment (6-mer frequency, TF over GST control) in assay [16]; 1.34 fold enrichment (6-mer frequency, TF over GST control) in assay [17]; 1.46 fold enrichment (6-mer frequency, TF over GST control) in [18].

For the origin of these results see PMC7862700, “An all-to-all approach to the identification of sequence-specific readers for epigenetic DNA modifications on cytosine”.
